Shown are actives, neighbours in structure and some others; about 4% of the full set was active somewhere.
D1 agonist – human D1 receptor agonism; HEK293 T-REx D1 cells, calcium flux, agonist mode; activation, % at 2 µM; actives 1% (n = 360,000); AID 504660
Target sequence (P21728 whole entry, looked up): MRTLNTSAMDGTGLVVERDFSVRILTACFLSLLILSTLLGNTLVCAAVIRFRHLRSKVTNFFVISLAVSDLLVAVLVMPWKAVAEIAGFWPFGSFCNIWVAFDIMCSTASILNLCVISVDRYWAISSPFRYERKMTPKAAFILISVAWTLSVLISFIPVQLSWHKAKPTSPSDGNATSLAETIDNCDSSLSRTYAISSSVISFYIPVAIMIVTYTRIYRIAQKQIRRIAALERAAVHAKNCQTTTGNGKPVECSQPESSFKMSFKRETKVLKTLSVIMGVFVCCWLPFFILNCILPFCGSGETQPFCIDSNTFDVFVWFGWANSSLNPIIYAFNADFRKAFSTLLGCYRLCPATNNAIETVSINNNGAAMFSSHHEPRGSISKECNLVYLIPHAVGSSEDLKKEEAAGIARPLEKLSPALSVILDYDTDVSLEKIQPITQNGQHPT
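Inducible HEK293 T-REx D1 cells, force-coupled to calcium signalling, were plated at 4000 cells/well with tetracycline and held overnight at 30 C. After no-wash calcium dye loading, compound-evoked calcium rise over 180 s flagged agonists.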
TRHR PAM – allosterically enhances the human TRH receptor; P34981; enhancement, % at 2 µM; AID 493056; actives 0.66% (n = 360,000); TRHR cells, fluo-8 calcium fluorescence, EC20 TRH enhancement; in the data active means enhancement above about 30%
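TRHR-expressing cells loaded with fluo-8 calcium dye were read kinetically (ex 480/em 530) during compound addition, then stimulated with an EC20 of TRH (10 nM final). Enhancement of the Gq-mediated intracellular calcium response was scored.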
D1 antagonist – human D1 dopamine receptor antagonism. activity change, negative = inhibition, % at 10 µM. AID 504652. HEK293 TREx D1 cells, calcium flux, dopamine EC80; active compounds read low. actives 3.2% (n = 360,000); in the data active means activity change below about -30%
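Allosteric or orthosteric antagonism assessed as attenuation of the calcium response to EC80 dopamine, added 180 s after compound, in induced HEK293 Trex D1 cells loaded with no-wash calcium dye.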
TRHR agonist – activates the human TRH receptor; P34981; TRHR cells, calcium flux fluo-8, FDSS agonist mode; activation, % at 2 µM; actives 0.18% (n = 360,000)
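Fluo-8-loaded TRHR cells; 10 s baseline, compound added, kinetic Ca2+ fluorescence read 1/s, agonist mode.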
D1 potentiator – human D1 dopamine receptor positive modulation; P21728; potentiation, % at 10 µM; HEK293 TREx D1 cells, calcium flux, dopamine EC20 potentiation; actives 0.036% (n = 360,000); in the data active means potentiation above about 30%
Glioma ERSR ind – inducers of ER stress response in human glioma cells; U87-MG GRP78 promoter luciferase reporter, 16 h; Potency, µM, most hits filed as activators; actives 0.02% (n = 420,000); active means well fitted activation curve with a large enough effect; inconclusive means small, poorly fitted or top-dose-only effect; inactive means no such curve, though single readings can be large or run the other way; further: series mostly up to about 76 µM; nearly all actives have a fitted effect of over 35% in size
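Stably transfected U87-MG glioma cells carrying a GRP78-based luciferase sensor; 16 h compound incubation. Luminescence end-point read 10 min after Bright-Glo addition at room temperature.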
Of the large screens only hits and unclear results are named; the others gave an inactive call; ! = not confirmed by another sample. Unless noted, no stated cut-off is given here; in the data, active means activation above about 30%; inactive means the rest.

O=C(COc1ncnc2cc(Cl)ccc12)c1ccccc1	none
Cc1ccc([C@@H]2C[C@H]3CN(Cc4cccc(Cl)c4)C(=O)[C@]34CCCN24)o1	none
Cc1ccc(C)c(N2CCN(C(=O)c3ccc(Cl)c(NC4=NC5CS(=O)(=O)CC5S4)c3)CC2)c1 (configuration not stated)	none
CCC(=O)Nc1ccc(-c2nnc3c4ccccc4c(C)nn23)cc1	D1 antagonist -39
Cc1cccc(NC(=O)c2sc3nc4c(c(-c5cccs5)c3c2N)CN(C)CC4)c1	D1 antagonist -40
CCCCN1C(=O)C(NC(=O)c2ccc(C(C)(C)C)cc2)(C(F)(F)F)C(C(=O)OC)=C1C (configuration not stated)	D1 agonist 58
O=C(Nc1nccs1)c1ccc(CSc2ccccc2)o1	D1 antagonist -40.3
COc1ccc(N(CC(=O)NCc2ccc(C)cc2)S(=O)(=O)c2c(C)[nH]c(=O)[nH]c2=O)cc1	D1 antagonist -35!
Cc1cc(C)nc(N2CCC(C(=O)O)CC2)n1	D1 antagonist -32
Cn1c(CCN2CCN(c3ccccc3)CC2)nc2cc(NC(=O)c3ccco3)ccc21	TRHR PAM 33
COc1cccc(-c2c(C(=O)N/N=C(\C)c3cccs3)nnn2-c2nonc2N)c1	D1 agonist 216
Cc1nnc(SCC(=O)Nc2cccc(S(=O)(=O)N(C)c3ccccc3)c2)s1	D1 agonist 34
COC(=O)c1sccc1-c1ccc(C(=O)Nc2cccc(Cl)c2)o1	none
CCOC(=O)C1(CCOc2ccccc2)CCN(CC2CC2)CC1	none
Cc1ccc2c(CC(=O)Nc3c(C)n(C)n(-c4ccccc4)c3=O)coc2c1	D1 antagonist -80
O=c1n(Cc2ccc(F)cc2)nc2n1-c1cc(Cl)ccc1OC2	none
CC(C)(C)c1ccc(OCc2ccc(C(=O)Nc3cccnc3)o2)cc1	TRHR PAM 38.3
CCCNC(=O)OC[C@H]1O[C@H](CCO/N=C/c2ccc(C(=O)N3[C@H](c4ccc(C)cc4)[C@@H](C)CC[C@H]3C(=O)OC)cc2)C=C[C@@H]1Oc1ccc(OC)cc1	none (no result: Glioma ERSR ind)
CCCCN(CC)Cc1c(O)ccc2c(-c3ccccc3)cc(=O)oc12	none
Cc1cccc(/C=c2\s/c(=C\C(=O)C(C)(C)C)[nH]c2=O)c1	none
CCc1cc(/C(Cc2cscn2)=N\O)c(O)cc1O	TRHR PAM 30
Brc1ccccc1C1CC(c2ccccc2)=Nc2ccccc2N1 (configuration not stated)	none
CC(C)CC(=O)NC(=S)Nc1ccccc1C(F)(F)F	none
CCOC(=O)C1(Cc2ccc(OC)cc2)CCN(S(C)(=O)=O)CC1	none
CC(C)(C)NC(=O)C(OC(=O)c1ccco1)c1ccccc1F (configuration not stated)	D1 antagonist -38
O=C(O)Cn1nnc(-c2ccc(OCc3ccccc3Cl)cc2)n1	none
Cc1ccccc1NS(=O)(=O)c1cc2c(cc1C)NC(=O)CO2	none
Cc1ccc(-c2nc(S(=O)(=O)c3ccc(C)cc3)c(N3CCOCC3)o2)cc1	none
COCC(=O)N(Cc1cc2cc(C)ccc2[nH]c1=O)c1ccc(C)c(C)c1	TRHR PAM 31
CC(Oc1ccc(C(C)(C)C)cc1)c1ccnc2nc(/N=C/N(C)C)nn12 (configuration not stated)	D1 agonist 46.4
CCc1noc(C)c1C(=O)N1CCN(c2cccc(Cl)c2)CC1	none (no result: D1 agonist, TRHR PAM, D1 antagonist, TRHR agonist, D1 potentiator)
COc1ccc(CNCCC(c2ccc(C)cc2)c2ccco2)cc1 (configuration not stated)	D1 agonist 92.1 (no result: Glioma ERSR ind)
CN(CCC#N)C(=O)COC(=O)c1ccc(Cl)cc1O	D1 antagonist -34
O=C(CN1CCCCC1)Nc1ccccc1	none
COc1ccc(CC(=O)NCc2ccccc2)cc1	none
O=C(CN1C(=O)c2ccccc2C1=O)OCCOCCN=C1NS(=O)(=O)c2ccccc21	none
Cc1ccc(CNC(=O)c2cc(=O)c3ccccc3o2)cc1	D1 antagonist -35 (no result: D1 potentiator)
c1cncc(-c2nc(NCc3ccc4c(c3)OCO4)c3ccccc3n2)c1	TRHR PAM 32
CC(C)CN(C(=O)c1cccc([N+](=O)[O-])c1)c1c(N)n(CC(C)C)c(=O)[nH]c1=O	TRHR PAM 33
O=c1oc2ccccc2cc1-c1cn2cc(Cc3ccc(Br)cc3)sc2n1	D1 agonist 45.3
CN(C)CCN(Cc1ccccc1)c1ccccn1	D1 antagonist -30.6!
S=C(Nc1ccc2c(c1)OCO2)NC1CCN(Cc2ccccc2)CC1	D1 antagonist -38
Fc1cccc(Cl)c1CNc1ccc(N2CCCC2)cc1	none
COC(=O)c1ccc(C(=O)N(C)C2CCCN(Cc3ccccc3F)C2)nc1 (configuration not stated)	none
CCC(CC)C(=O)c1c[nH]c(C(=O)NCc2cccnc2)c1	none
COc1cccc(NC(=O)CCc2nc(-c3ccc(C(C)(C)C)cc3)no2)c1	none
Cc1ccc2c(c1)[nH]c1c(=O)n(CCC3=CCCCC3)cnc12	D1 antagonist -31.7 (no result: Glioma ERSR ind)
CCC(CO)Nc1nc2ccc(Cl)cc2c2ccccc12 (configuration not stated)	none
COc1cccc(C2CC(c3cccc(Br)c3)n3ncnc3N2)c1 (configuration not stated)	D1 antagonist -57
Cc1ccc(C)c(N2CCN(C(=O)c3cc4sccc4n3C)CC2)c1	none
N#CC1=C(N)NC(SCC(=O)O)=C(C#N)C12CCCC2	none
Cc1ccc(-c2nnc(-n3nc(C)cc3C)c3ccccc23)cc1	TRHR PAM 30.5
Cc1c(C(=O)NCCc2ccc(Cl)cc2)sc2nc3n(c(=O)c12)CCCC3	D1 agonist 99 (no result: Glioma ERSR ind)
Cc1ccc(N2C(=O)c3cccc4c(N)ccc(c34)C2=O)c2cccnc12	D1 agonist 334, D1 antagonist -68, TRHR agonist 158
CSc1ccc(Cl)c(C(=O)OCC(=O)N(C)CCC#N)c1	none
CC(C)N(C(=O)CSc1nc2ccc(Cl)cc2[nH]1)c1ccccc1	D1 antagonist -44 (no result: Glioma ERSR ind)

Assay outcomes (PubChem BioAssay)
